Menin MLL FP TR: qHTS Assay for Inhibitors Targeting the Menin-MLL Interaction in MLL Related Leukemias: Competition With Texas Red Labeled MLL-derived Mutant Peptide; O00255; Menin + Texas Red MLL mutant peptide, fluorescence polarization; Potency, µM (series often up to 61.6 µM), most hits filed as inhibitors; 0.23% of 270,000 active; active = well fitted inhibition curve with a large enough effect in the polarisation, with a control signal flat, not every such curve was filed as active; inconclusive = small, poorly fitted or top-dose-only effect, or effect the other way, or a change in a side signal; inactive = no such curve, though single readings can be large or run the other way; the % refers to the polarisation
Menin MLL FP FL: qHTS Assay for Inhibitors Targeting the Menin-MLL Interaction in MLL Related Leukemias: Competition With Fluorescein Labeled MLL-derived Peptide | FP activity change, % at 61.4 µM | Fluorescence polarization, fluorescein-MLL peptide displacement from menin | 290,000 tested, under 10 active | AID 1766, 2009; active = well fitted curve in the direction sought with a large enough effect in the polarisation, not every such curve was filed as active; inconclusive = small, poorly fitted or top-dose-only effect, or effect the other way, or a change in a side signal; inactive = no such curve, though single readings can be large or run the other way; the % refers to the polarisation
LMNA splice mod: qHTS Assay for Modulators of Lamin A Splicing; HeLa LMNA splicing GFP/RFP minigene ratio, 48 h; Potency, µM (highest dose often 46.1 µM), actives largely listed as inhibitors; 0.01% of 200,000 active; active = well fitted inhibition curve with a large enough effect in the signal ratio, with a control signal flat, not every such curve was filed as active; inconclusive = small, poorly fitted or top-dose-only effect, or effect the other way, or a change in a side signal; the % refers to the signal ratio
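Read-out is the ratio of GFP to DsRed2 object intensity, acquired by 488 nm laser-scanning cytometry on HeLa lamin A-EGFP minigene reporter cells. Compound incubation 48 hrs at 37 °C in Opti-MEM with 2% FBS; DMSO 0.5% final.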
CXXC DNA block: qHTS Fluorescence Polarization Assay for Inhibitors of MLL CXXC domain - DNA interaction; Histone-lysine N-methyltransferase 2A (Homo sapiens), Q03164; MLL-CXXC / FITC-HOXA9 DNA fluorescence polarization; Potency, µM (series often up to 115 µM), most hits filed as inhibitors; 0.037% of 290,000 active; AID 2662, 2010; active = well fitted inhibition curve with a large enough effect in the polarisation, with a control signal flat, not every such curve was filed as active; inconclusive = small, poorly fitted or top-dose-only effect, or effect the other way, or a change in a side signal; inactive = no such curve, though single readings can be large or run the other way; the % refers to the polarisation
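Steps: dispense CXXC domain solution (7 uM) → pin compounds or unlabeled HOX-A9 DNA control → 5 min ambient → add FLSN-HOX-A9 solution (50 nM) → spin → 30 min ambient → fluorescence polarization. Tris pH 7.5/NaCl/DTT/BSA buffer.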
CBFb-RUNX1 inh: qHTS Assay for Compounds Blocking the Interaction Between CBF-beta and RUNX1 for the Treatment of Acute Myeloid Leukemia; AlphaScreen CBFb-His/RUNX1-biotin binding, biochemical; Runt-related transcription factor 1 (Homo sapiens) + Core-binding factor subunit beta …; Potency, µM (top dose mostly 59.8 µM), usual class: inhibitors; AID 1477, 2009; 230,000 tested, under 10 active; active = well fitted curve in the direction sought with a large enough effect; inconclusive = small, poorly fitted or top-dose-only effect, or effect the other way, or another doubt; inactive = no such curve, though single readings can be large or run the other way
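Compounds were screened at multiple concentrations against a preformed CBF-beta(His)/RUNX1(biotin) complex (30 nM of each) for 15 min at room temperature, followed by 90 min with nickel and streptavidin beads and AlphaScreen reading.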
Each line names hits and unclear results; the compound was inactive in the other large screens. The sample as a whole holds a higher share of hits than the screen did.

COc1cccc(Nc2nc(-c3ccc(O)cc3)cs2)c1	Menin MLL FP TR inconclusive, LMNA splice mod inconclusive
N#Cc1sc2nc(-c3cccs3)cc(-c3ccccc3)c2c1N	Menin MLL FP TR 12.6µM, Menin MLL FP FL inconclusive
COc1ccc(C2/C=C\CN(CC(C)C)C(Cc3ccccc3)C(=O)N2Cc2ccc(F)cc2)cc1 (configuration not stated)	none (no result: LMNA splice mod, CXXC DNA block)
N#Cc1sc2nc(-c3cccs3)cc(-c3ccc(Cl)cc3)c2c1N	Menin MLL FP TR 25.1µM, Menin MLL FP FL inconclusive
CCOc1cccc(C(=O)NC(=S)Nc2ccc(N3CCN(CC)CC3)cc2)c1	Menin MLL FP TR 7.08µM
O=C1/C(=C\c2cccs2)CCC/C1=C/c1cccs1	none (no result: LMNA splice mod, CBFb-RUNX1 inh)
CC(N)C(=O)NCC(=O)NC1CSSCC(C(=O)O)NC(=O)C(CO)NC(=O)C(C(C)O)NC(=O)C(Cc2ccccc2)NC(=O)C(C(C)O)NC(=O)C(CCCCN)NC(=O)C(Cc2c[nH]c3ccccc23)NC(=O)C(Cc2ccccc2)NC(=O)C(Cc2ccccc2)NC(=O)C(CC(N)=O)NC(=O)C(CCCCN)NC1=O (configuration not stated)	Menin MLL FP TR inconclusive (no result: LMNA splice mod, CBFb-RUNX1 inh)
NS(=O)(=O)c1nn2cc(-c3ccccc3)nc2s1	none (no result: LMNA splice mod, CXXC DNA block)
N[C@@H](CCCCNC(=O)CCCC[C@@H]1SC[C@H]2NC(=O)N[C@H]12)C(=O)O	CBFb-RUNX1 inh 0.398µM (no result: LMNA splice mod, CXXC DNA block)
O=C(c1ccccc1)N1N=C(c2ccccc2O)CC1c1ccccc1 (configuration not stated)	Menin MLL FP TR 28.2µM, CXXC DNA block inconclusive (no result: LMNA splice mod, CBFb-RUNX1 inh)
N#CC1(C#N)COC23CCCCC2C1(C#N)C(=N)O3 (configuration not stated)	Menin MLL FP TR 28.2µM, Menin MLL FP FL inconclusive, CBFb-RUNX1 inh inconclusive
O=C(NC(NC(=S)Nc1ccc(F)c([N+](=O)[O-])c1)C(Cl)(Cl)Cl)C(c1ccccc1)c1ccccc1 (configuration not stated)	Menin MLL FP TR inconclusive, CBFb-RUNX1 inh inconclusive (no result: LMNA splice mod, CXXC DNA block)
CCCCCCCCCCCCCCCCn1cc[n+](Cc2ccccc2)c1C	Menin MLL FP TR 22.4µM (no result: LMNA splice mod, CXXC DNA block)
O=C(Cn1c(=O)oc2ccccc21)Nc1ccc(Cl)cc1Cl	Menin MLL FP TR 31.6µM (no result: LMNA splice mod, CBFb-RUNX1 inh)
O=C(N/N=C\c1cn(-c2ccccc2)nc1-c1ccccc1)c1ccc2c(c1)OCO2	Menin MLL FP TR 25.1µM
COc1ccc(C2CC(c3ccccc3O)=NN2C(=O)c2ccccc2)cc1OC (configuration not stated)	CXXC DNA block inconclusive (no result: LMNA splice mod, CBFb-RUNX1 inh)
O=C(NNC(=O)c1cc2cc3ccccc3nc2s1)c1cccc(Cl)c1	Menin MLL FP TR inconclusive
Cn1nc(C(=O)N2CCN(c3ccc(Cl)cc3)CC2)c2c1-c1ccccc1S(=O)(=O)C2	none (no result: Menin MLL FP TR, Menin MLL FP FL, CBFb-RUNX1 inh)
COCCCNC(=O)/C(C#N)=C/c1c(N2CCN(c3ccc(OC)cc3)CC2)nc2c(C)cccn2c1=O	Menin MLL FP TR 28.2µM (no result: LMNA splice mod, CBFb-RUNX1 inh)
COCCCNC(=O)/C(C#N)=C/c1c(N2CCN(C)CC2)nc2c(C)cccn2c1=O	none (no result: LMNA splice mod, CBFb-RUNX1 inh)
O=C(NNC(=O)c1cc2cc3ccccc3nc2s1)c1ccc(F)cc1	Menin MLL FP TR 3.16µM
CC(C)c1ccc2c(c1)CCC1C(C)(CN)CCCC21C (configuration not stated)	Menin MLL FP TR 20µM (no result: LMNA splice mod)
COc1ccc(Cl)cc1NC(=O)Cn1c(=O)oc2ccccc21	Menin MLL FP TR inconclusive (no result: LMNA splice mod, CBFb-RUNX1 inh)
CCCOC(=O)N1CCN(/[N+]([O-])=N/Oc2ccc([N+](=O)[O-])cc2[N+](=O)[O-])CC1	none (no result: LMNA splice mod, CXXC DNA block)
CCCCc1cc2c(cn1)=C(OC(=O)c1ccc(Cl)nc1)C(C)(OC(=O)CC)C(=O)C=2 (configuration not stated)	none (no result: CXXC DNA block)
Cc1cc(N2CCCC2)ccc1/C=C1/C(=O)N(C)C(=S)N1C	Menin MLL FP TR 22.4µM, Menin MLL FP FL inconclusive, CXXC DNA block inconclusive, CBFb-RUNX1 inh inconclusive (no result: LMNA splice mod)
CCOC(=O)C(=Cc1ccc(Br)cc1)C(=O)OCC	Menin MLL FP TR 28.2µM, LMNA splice mod inconclusive
CCC(C)C(N)C(=O)NC(CC(N)=O)C(=O)NC(CC(C)C)C(=O)NC(CCCCN)C(=O)NC(C)C(=O)NC(CC(C)C)C(=O)NC(C)C(=O)NC(C)C(=O)NC(CC(C)C)C(=O)NC(C)C(=O)NC(CCCCN)C(=O)NC(CCCCN)C(=O)NC(C(=O)NC(CC(C)C)C(N)=O)C(C)CC (configuration not stated)	none (no result: LMNA splice mod, CXXC DNA block)
COc1cccc(Nc2nc(-c3cccc(N4C(=O)c5ccccc5C4=O)c3)cs2)c1	Menin MLL FP TR 14.1µM
CCCN1CCCc2ccccc21	Menin MLL FP TR 25.1µM
CCOc1ccc(N=C2NC(=O)S/C2=C\c2ccc(N(C)C)cc2)cc1	Menin MLL FP TR 31.6µM, Menin MLL FP FL inconclusive
O=C(c1cccs1)N1N=C(c2ccccc2)CC1c1ccccc1O (configuration not stated)	Menin MLL FP TR 17.8µM (no result: LMNA splice mod)
CCOC(=O)C(=Cc1ccc(F)cc1)C(=O)OCC	Menin MLL FP TR inconclusive, LMNA splice mod inconclusive
Cc1csc2nc(COC(=O)c3ccc(NC(=O)c4ccccc4Br)cc3)cc(=O)n12	none (no result: Menin MLL FP TR, Menin MLL FP FL, CXXC DNA block, CBFb-RUNX1 inh)
Cc1ccc(C2=NN(C(=O)c3cccs3)C(c3ccccc3O)C2)cc1 (configuration not stated)	Menin MLL FP TR inconclusive (no result: LMNA splice mod)
O=C(Nc1nc(-c2ccc(S(=O)(=O)N3CCCC3)cc2)cs1)C1COc2ccccc2O1 (configuration not stated)	Menin MLL FP TR 10µM, LMNA splice mod inconclusive
Cn1nc(C(=O)N2CCN(c3ccc([N+](=O)[O-])cc3)CC2)c2c1-c1ccccc1S(=O)(=O)C2	Menin MLL FP TR 25.1µM (no result: LMNA splice mod, CBFb-RUNX1 inh)
